The values that follow come from ChEMBL document CHEMBL2218924, “A broad activity screen in support of a chemogenomic map for kinase signalling research and drug discovery” (Biochem J, 2013).

In test [1] the target is Tyrosine-protein kinase SYK (Homo sapiens) (UniProt P43405). The conditions noted are these: at 10 µM.
Test [2] deals with T1, Mitogen-activated protein kinase kinase kinase 7 (Homo sapiens) (UniProt O43318).
T1 sequence (whole entry): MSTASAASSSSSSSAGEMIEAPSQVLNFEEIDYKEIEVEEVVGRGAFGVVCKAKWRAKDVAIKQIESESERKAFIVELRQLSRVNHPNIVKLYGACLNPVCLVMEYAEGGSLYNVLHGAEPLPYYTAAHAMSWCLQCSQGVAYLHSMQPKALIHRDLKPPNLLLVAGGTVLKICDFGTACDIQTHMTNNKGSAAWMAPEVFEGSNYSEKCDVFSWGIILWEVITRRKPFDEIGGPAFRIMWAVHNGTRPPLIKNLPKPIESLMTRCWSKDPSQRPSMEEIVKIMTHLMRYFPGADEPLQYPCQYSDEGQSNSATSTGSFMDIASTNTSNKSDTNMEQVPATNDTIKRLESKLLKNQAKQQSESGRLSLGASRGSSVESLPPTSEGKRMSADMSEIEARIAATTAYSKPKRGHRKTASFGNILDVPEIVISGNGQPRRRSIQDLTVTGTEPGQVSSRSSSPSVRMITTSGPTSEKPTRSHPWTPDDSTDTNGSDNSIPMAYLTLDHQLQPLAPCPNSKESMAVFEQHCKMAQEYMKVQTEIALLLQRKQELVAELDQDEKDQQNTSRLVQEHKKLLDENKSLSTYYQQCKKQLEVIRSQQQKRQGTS
The conditions noted are these: at 10 µM.

Test [3] addresses T2, Serine/threonine-protein kinase TAO2 (Homo sapiens) (UniProt Q9UL54).
T2 sequence (whole entry): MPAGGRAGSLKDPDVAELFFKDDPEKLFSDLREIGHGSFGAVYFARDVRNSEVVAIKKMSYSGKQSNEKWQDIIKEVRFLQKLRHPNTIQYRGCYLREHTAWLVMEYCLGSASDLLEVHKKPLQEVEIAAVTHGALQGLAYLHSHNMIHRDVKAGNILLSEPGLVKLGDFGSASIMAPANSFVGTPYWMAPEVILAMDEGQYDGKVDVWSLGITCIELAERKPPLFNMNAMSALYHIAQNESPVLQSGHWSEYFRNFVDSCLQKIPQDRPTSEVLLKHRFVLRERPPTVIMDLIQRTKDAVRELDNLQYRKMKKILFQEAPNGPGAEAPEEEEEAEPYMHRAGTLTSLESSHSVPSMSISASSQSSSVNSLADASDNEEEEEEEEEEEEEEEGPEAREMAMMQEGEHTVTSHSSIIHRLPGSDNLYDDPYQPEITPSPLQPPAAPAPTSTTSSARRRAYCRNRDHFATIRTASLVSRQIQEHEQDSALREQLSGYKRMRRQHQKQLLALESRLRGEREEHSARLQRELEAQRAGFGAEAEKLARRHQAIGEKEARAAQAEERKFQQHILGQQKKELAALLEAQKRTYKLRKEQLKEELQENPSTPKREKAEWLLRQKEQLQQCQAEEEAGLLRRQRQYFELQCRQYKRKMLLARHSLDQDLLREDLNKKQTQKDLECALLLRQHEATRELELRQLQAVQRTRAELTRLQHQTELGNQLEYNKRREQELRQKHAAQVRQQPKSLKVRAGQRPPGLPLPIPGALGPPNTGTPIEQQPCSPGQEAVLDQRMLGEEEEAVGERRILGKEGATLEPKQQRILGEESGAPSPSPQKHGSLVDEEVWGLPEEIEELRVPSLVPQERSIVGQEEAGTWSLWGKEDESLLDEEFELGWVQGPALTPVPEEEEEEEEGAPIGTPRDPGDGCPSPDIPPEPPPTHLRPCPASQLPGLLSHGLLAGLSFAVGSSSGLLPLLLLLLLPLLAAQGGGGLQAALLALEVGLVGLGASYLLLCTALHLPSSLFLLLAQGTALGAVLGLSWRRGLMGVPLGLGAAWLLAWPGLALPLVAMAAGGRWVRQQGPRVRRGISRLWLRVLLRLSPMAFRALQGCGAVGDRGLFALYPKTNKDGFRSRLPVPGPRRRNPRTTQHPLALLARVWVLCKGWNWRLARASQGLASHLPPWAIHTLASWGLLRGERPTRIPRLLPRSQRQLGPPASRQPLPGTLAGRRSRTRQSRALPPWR
The settings on record: at 1 µM.

Test [4] addresses T2, Serine/threonine-protein kinase TAO2 (Homo sapiens). The settings on record: at 10 µM.
Test [5] concerns the target T3, Serine/threonine-protein kinase TAO3 (Homo sapiens) (UniProt Q9H2K8).
T3 sequence (whole entry): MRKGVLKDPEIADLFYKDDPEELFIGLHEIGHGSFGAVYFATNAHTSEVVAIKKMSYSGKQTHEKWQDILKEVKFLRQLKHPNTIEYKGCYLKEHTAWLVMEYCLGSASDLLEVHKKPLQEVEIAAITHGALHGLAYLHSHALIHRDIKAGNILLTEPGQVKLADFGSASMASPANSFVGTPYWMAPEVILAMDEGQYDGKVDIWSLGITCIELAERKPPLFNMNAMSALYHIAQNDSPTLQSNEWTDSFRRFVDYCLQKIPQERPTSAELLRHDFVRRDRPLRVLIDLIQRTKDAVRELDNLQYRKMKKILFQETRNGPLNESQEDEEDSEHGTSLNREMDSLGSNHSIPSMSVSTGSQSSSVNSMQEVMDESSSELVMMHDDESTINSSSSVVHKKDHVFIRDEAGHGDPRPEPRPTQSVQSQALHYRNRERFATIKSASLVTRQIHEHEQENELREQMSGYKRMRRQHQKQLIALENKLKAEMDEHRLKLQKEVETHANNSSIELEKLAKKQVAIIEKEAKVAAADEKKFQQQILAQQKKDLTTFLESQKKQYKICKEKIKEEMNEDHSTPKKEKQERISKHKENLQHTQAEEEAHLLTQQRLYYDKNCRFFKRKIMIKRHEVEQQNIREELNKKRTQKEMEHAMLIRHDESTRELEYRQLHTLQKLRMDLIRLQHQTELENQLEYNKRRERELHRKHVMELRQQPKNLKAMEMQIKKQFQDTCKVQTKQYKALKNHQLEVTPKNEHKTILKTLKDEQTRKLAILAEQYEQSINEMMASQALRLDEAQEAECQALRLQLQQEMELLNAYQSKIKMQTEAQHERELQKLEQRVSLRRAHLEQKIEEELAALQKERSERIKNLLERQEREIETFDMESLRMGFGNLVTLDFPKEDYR
The conditions noted are these: at 1 µM.

The target of test [6] is T3, Serine/threonine-protein kinase TAO3 (Homo sapiens). The settings on record: at 10 µM.
The target in test [7] is T4, Serine/threonine-protein kinase TBK1 (Homo sapiens) (UniProt Q9UHD2).
T4 sequence (whole entry): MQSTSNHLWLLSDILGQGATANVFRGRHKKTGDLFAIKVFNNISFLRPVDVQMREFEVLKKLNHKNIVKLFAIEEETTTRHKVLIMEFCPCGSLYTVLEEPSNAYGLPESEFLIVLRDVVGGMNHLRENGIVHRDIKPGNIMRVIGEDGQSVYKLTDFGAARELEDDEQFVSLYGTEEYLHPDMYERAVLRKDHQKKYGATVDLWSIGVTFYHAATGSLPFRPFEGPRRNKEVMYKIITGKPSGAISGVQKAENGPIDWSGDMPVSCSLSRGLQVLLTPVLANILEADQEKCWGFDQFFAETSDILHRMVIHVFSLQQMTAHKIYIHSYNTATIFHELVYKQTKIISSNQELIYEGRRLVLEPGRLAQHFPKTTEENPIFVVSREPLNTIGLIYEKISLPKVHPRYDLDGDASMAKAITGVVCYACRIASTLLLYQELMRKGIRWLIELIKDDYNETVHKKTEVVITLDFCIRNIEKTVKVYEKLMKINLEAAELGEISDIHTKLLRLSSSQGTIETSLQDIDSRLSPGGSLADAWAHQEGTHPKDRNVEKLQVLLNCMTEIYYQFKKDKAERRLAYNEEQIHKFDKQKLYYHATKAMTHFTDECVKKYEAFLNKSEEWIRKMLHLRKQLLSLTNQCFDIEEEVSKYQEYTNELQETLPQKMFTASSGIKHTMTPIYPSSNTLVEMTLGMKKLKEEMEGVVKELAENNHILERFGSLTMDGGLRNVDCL
The settings on record: at 1 µM.

Test [8] addresses T4, Serine/threonine-protein kinase TBK1 (Homo sapiens). The conditions noted are these: at 10 µM.
Test [9] has as its target Insulin-like growth factor 1 receptor (Homo sapiens) (UniProt P08069). The settings on record: at 10 µM.
Test [10] concerns the target T1, Mitogen-activated protein kinase kinase kinase 7 (Homo sapiens). The conditions noted are these: at 1 µM.
Test [11] addresses T5, Serine/threonine-protein kinase TAO1 (Homo sapiens) (UniProt Q7L7X3).
T5 sequence (whole entry): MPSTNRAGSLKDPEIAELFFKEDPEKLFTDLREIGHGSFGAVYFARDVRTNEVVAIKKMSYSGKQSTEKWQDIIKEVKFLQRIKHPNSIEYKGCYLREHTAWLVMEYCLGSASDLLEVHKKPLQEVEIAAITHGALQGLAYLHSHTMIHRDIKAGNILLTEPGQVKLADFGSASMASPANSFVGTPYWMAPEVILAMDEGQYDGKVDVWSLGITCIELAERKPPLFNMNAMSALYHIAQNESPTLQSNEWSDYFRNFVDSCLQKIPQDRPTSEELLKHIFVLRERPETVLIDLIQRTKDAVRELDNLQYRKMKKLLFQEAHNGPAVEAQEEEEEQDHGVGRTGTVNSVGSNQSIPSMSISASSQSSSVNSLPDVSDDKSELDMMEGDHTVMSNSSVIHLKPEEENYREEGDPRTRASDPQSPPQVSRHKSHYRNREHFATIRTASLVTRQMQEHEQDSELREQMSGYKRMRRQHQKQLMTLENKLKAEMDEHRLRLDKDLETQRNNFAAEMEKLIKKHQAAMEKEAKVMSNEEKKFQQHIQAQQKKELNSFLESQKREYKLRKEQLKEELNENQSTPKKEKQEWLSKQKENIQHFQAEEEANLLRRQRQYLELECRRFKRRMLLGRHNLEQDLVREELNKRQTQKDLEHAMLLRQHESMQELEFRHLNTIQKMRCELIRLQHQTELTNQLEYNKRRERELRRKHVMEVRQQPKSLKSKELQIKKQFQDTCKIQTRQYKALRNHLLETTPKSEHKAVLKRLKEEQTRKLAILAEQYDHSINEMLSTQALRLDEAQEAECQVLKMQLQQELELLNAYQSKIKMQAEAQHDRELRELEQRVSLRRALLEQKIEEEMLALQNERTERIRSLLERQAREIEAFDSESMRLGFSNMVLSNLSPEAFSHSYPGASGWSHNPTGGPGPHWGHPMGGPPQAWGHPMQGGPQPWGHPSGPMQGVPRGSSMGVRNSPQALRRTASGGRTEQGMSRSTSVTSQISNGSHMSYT
The conditions noted are these: at 1 µM.

Test [12] concerns the target T5, Serine/threonine-protein kinase TAO1 (Homo sapiens). The conditions noted are these: at 10 µM.
Test [13] addresses T6, TGF-beta receptor type-1 (Homo sapiens) (UniProt P36897).
T6 sequence (whole entry): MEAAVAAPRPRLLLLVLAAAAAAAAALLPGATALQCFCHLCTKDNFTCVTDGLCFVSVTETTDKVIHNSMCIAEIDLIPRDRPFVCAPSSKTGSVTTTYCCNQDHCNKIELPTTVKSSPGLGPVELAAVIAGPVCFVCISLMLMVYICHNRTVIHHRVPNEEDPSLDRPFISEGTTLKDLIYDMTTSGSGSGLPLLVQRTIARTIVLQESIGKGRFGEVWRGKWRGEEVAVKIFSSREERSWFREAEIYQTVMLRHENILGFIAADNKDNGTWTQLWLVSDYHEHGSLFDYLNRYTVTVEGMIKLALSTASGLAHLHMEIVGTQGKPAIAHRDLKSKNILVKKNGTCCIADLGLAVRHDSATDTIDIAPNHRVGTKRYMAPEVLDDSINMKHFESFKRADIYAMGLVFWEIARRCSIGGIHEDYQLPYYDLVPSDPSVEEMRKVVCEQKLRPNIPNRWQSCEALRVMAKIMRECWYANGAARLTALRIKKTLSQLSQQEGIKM
The settings on record: at 1 µM.

Test [14] deals with T6, TGF-beta receptor type-1 (Homo sapiens). The conditions noted are these: at 10 µM.
The target of test [15] is Insulin-like growth factor 1 receptor (Homo sapiens) (UniProt P08069). The conditions noted are these: at 1 µM.
Test [16] deals with Insulin receptor (Homo sapiens) (UniProt P06213). The settings on record: at 1 µM.
Chain of Insulin receptor (Homo sapiens) (P06213 28-758 limits assumed): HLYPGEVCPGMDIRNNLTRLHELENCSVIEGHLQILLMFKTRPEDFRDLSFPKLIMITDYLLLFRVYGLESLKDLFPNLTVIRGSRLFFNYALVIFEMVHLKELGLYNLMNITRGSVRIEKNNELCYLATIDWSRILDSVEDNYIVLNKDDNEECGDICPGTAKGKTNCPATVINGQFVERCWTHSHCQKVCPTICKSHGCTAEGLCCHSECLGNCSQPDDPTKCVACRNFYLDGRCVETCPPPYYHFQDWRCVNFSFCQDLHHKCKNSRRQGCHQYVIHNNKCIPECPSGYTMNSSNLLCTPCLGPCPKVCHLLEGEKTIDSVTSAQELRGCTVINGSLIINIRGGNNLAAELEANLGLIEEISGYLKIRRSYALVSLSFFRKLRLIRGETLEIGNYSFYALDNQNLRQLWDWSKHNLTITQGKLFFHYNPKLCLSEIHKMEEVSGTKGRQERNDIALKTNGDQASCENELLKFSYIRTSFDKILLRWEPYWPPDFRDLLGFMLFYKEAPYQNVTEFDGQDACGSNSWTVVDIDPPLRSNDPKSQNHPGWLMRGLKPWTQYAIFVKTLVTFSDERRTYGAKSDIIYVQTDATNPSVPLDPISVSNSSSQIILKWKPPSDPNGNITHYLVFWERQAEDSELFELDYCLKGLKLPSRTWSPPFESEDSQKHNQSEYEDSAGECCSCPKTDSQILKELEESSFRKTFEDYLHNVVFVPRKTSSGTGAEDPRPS
Chain of Insulin receptor (Homo sapiens) (P06213 763-1382 limits assumed): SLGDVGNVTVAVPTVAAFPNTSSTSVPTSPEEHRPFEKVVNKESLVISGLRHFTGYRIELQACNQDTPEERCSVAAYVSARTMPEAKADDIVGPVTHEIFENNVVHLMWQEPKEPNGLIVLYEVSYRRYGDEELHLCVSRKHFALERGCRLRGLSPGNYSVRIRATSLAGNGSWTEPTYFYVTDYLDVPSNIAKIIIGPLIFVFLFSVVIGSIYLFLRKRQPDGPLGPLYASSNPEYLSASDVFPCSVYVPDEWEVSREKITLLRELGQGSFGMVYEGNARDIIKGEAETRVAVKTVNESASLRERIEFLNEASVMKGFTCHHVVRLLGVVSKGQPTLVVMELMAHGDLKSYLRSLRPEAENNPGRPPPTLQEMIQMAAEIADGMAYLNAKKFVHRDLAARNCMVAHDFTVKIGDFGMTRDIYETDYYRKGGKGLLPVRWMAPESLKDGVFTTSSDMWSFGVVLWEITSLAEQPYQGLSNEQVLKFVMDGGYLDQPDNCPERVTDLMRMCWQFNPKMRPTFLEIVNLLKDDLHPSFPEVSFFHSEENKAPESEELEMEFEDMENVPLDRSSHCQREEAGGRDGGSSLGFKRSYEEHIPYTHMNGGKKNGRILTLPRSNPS

Chain of Insulin-like growth factor 1 receptor (Homo sapiens) (P08069 31-736 limits assumed): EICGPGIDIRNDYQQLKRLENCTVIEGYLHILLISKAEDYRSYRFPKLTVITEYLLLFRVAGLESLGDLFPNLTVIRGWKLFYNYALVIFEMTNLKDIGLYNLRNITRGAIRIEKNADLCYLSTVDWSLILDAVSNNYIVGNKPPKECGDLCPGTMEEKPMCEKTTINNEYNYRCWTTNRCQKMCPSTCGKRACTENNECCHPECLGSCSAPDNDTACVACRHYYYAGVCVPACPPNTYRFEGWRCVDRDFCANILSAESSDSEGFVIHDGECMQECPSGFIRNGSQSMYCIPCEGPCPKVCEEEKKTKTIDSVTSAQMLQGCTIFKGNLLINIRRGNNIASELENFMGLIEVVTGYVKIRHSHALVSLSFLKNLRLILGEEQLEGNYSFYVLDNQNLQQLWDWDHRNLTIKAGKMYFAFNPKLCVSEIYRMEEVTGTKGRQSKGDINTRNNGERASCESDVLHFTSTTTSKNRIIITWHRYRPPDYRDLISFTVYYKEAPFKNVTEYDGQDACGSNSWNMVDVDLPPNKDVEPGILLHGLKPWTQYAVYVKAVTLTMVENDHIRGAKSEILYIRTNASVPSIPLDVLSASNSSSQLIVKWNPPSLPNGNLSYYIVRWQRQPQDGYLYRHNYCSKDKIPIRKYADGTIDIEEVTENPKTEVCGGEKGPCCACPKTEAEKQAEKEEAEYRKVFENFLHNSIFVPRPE
Chain of Insulin-like growth factor 1 receptor (Homo sapiens) (P08069 741-1367 limits assumed): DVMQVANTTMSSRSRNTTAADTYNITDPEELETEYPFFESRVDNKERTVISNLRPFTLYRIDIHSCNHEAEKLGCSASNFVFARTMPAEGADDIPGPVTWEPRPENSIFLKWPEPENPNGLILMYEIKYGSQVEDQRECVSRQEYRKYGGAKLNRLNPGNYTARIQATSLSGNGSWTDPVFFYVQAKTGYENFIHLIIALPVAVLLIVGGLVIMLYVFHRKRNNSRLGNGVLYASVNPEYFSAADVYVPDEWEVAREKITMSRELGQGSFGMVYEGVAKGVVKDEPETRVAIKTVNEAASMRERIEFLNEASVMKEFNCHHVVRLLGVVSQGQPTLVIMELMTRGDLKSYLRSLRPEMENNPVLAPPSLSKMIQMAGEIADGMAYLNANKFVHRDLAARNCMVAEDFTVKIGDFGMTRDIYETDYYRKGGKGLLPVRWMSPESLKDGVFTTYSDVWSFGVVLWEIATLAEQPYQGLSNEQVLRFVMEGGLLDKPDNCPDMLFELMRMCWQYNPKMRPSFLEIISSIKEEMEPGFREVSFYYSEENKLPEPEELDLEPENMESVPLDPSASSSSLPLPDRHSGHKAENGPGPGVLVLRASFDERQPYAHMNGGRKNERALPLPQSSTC

Turning to `O=C1NC(=O)C(c2c[nH]c3ccccc23)=C1c1c[nH]c2ccccc12`, the residual activity came out at 82% in [1]; 75% in [2]; 82% in test [3]; 35% in test [4]; 69% in [5]; 26% in test [6]. Besides, the residual activity in test [7] was determined as 70%; in test [8], 14%; in test [9] it was 76%.

As to `COc1cc2nccc(Oc3ccc(NC(=S)NC(=O)c4ccccc4C)cc3)c2cc1OC`, the residual activity in [1] amounted to 65%; in [10], 87%; in test [2], 87%; in [11] it was 91%; in [12], 71%; in test [3], 89%. For the same compound, the residual activity in [4] amounted to 75%; in [5], 78%; in test [6] it was 67%; in test [7], 57%; in test [8] it was 48%; in test [13], 78%. The residual activity in test [14] stood at 77%; in test [15] it was 87%; in [9], 73%; in test [16] it was 92%.
